# Assay results published in PubChem BioAssay AID1347416 (National Center for Advancing Translational Sciences (NCATS), 2020).
# Out of some 4,100 compounds screened, about 1,600 (39%) were called active. Not shown: some 25% with an inconclusive outcome. This is one part of the list. Values without a mark were called inactive. The call rests on the fitted dose curve; in most records, active means well fitted inhibition curve with a large enough effect; inconclusive means small, poorly fitted or top-dose-only effect; inactive means no such curve, though single readings can be large or run the other way.
# Assay: qHTS Validation assay for Inhibitors of Plasmodium falciparum Dd2 growth in vitro; further: nearly all actives have a fitted effect of over 70% in size
# Conditions: P. falciparum Dd2 in RBCs, SYBR Green growth, 72 h; series mostly up to 28.7 µM; activity change, negative = inhibition: at the top concentration
# Excerpt: Malaria, a parasitic disease spread to humans through the bite of a Plasmodium infected Anopheles mosquito, continues to be a global health burden affecting millions of people, with an estimated 228 million cases and 405,000 deaths in 2018. Concerns about safety and limitations of current antimalarial treatments strongly emphasize the need to develop new therapeutic options. The scarce number of chemotypes and validated drug targets with efficacy against the liver stage, have hindered development of new antimalarials. To address this, a chemoprophylactic drug discovery effort was conducted through a combined phenotypic high-throughput asexual blood stage and liver stage screen, providing a robust foundation to identify liver-stage active lead chemotypes. Compounds were initially screened against Plasmodium falciparum Dd2 strain parasites using a in vitro SYBRGreen-1 based 72 hr proliferation assay to identify novel chemotypes to advance to liver stage assays. NIH/NCATS Early Translation Branch Assay Submitter (PI): Anton Simeonov Ph.D.
# […] Assay Protocol: PROTOCOL TABLE (as described by Inglese et al., 2007) SEQUENCE No. (e.g., 1, 2, 3, etc.); PARAMETER (e.g., Cells, Incubation, Reagent, etc.); VALUE; DESCRIPTION SEQUENCE, Parameter, Description 1; Reagent; 3 uL complete malaria growth medium, 1536 TC treated Black clear bottom plate 2; Controls; 23 nL positive control artesunate (300 nM final) to column 1; Neutral control DMSO to columns 2-4 3; Compound; 23 nL of compounds in dose response concentration (29 uM to 0.5 nM final) 4; Reagent; 5 uL malaria infected red blood cells (2.5% hematocrit final, 0.3% parasitemia 5; Time; 72 hours at 37C (5% O2, 5% CO2, 90% N2; 95% Rh) 6; Reagent; 2 uL lysis buffer/SYBRGreen-1, 25 sec shake immediately following dispense 7; Time; ~16 hours at 37C (5% O2, 5% CO2, 90% N2; 95% Rh) 8; Detector; EnVision (PerkinElmer) bottom read at 485/14nm excitation and 535/25 nm emission NOTES (numbers refer to sequence above): 1; Complete Malaria Growth Media: 1X RPMI-1640 w/L-glutamine, 5.5g/L Albumax II, 367 uM Hypoxanthine, 25 mM HEPES, 0.25% Sodium Bicarbonate, 35 uM Gentamicin sulfate 2; Controls were added using the Kalypsis Pintool (Wako USA) equipped with 1536 pinhead 3; Compounds were added in a 7-point, titration with a high final concentration of 29 uM by Pintool from seven inter-plate titrations of library plates and two DMSO control plates at the beginning and end (see Yasgar et al., 2008). 4; Red blood cells infected with Plasmodium falciparum Dd2 parasites were used. 6; Lysis buffer: 20 mM Tris-HCl, 10 mM EDTA, 0.16% Saponin, 1.6% Triton-X, 10X SYBR Green. REFERENCE: Inglese J, Shamu CE, Guy RK. 2007. Reporting data from high-throughput screening of small-molecule libraries. Nat Chem Biol. doi:10.1038/nchembio0807-438 Yasgar A, Shinn P, Jadhav A, Auld D, Michael S, Zheng W, Austin CP, Inglese J, Simeonov A. 2008. Compound Management for Quantitative High-Throughput Screening. J Lab Autom 13:79-89. doi:10.1016/j.jala.2007.12.004
# On the % scale 0 is the no-effect control and ±100 the full control effect; potency means the concentration at half of the fitted maximal effect.
Structure (SMILES),"activity change, negative = inhibition",Potency
Cc1cccc(-c2ccc3c(c2)C(=O)N2C[C@H](O)C[C@H]2C(=O)N3)c1C,43.2% [at 43.1 µM],
N=c1c2c3c(sc2ncn1Nc1ccccc1)CCC3,,3.35 µM (active)
CC1(C)C[C@H](NCc2ccc(CO)o2)[C@@]2(CCC(=O)NCCN3CCOCC3)CC[C@](C)(O)C[C@@H]12,4.43%,
Cc1c(C(=O)N2CCN(c3ccccn3)CC2)oc2ccccc12,24.9%,
Cc1ccc(S(=O)(=O)c2nc(S(=O)(=O)c3ccccc3)sc2NCCCOC(C)C)cc1,,0.596 µM (active)
CC(C)CN(CCNC(=O)c1cc(-c2ccc(Cl)s2)nc2ccccc12)CC(C)C,,7.5 µM (active)
COc1ccc(-c2noc(-c3cccn3CC(=O)NC(C)C)n2)cc1F,14.4%,
O=[S+]1([O-])NCC2(CCN(CC3CC3)CC2)Nc2ccccc21,23.9% [at 43.1 µM],
Cc1nn(-c2ccc(C(C)(C)C)cc2)c(C)c1[C@@H]1C=C[C@@H](NC(=O)c2ccco2)C1,,12.2 µM (active)
CC1(CNc2ccccc2)COc2ccc(C(=O)NCCc3ccccc3)cc2N1 (centres undefined),-37.5% [at 43.1 µM],
CCN(CC)CCNC(=O)c1ccc(NC(=O)c2cn(-c3ccc(F)cc3)nc2-c2cccc(OC)c2)cc1,,9.44 µM (active)
COc1ccccc1C(=O)NCc1nnc2ccc(-c3ccc(C)cc3)nn12,0%,
COCCNc1ncccc1-c1noc([C@@H]2CCCN2Cc2ccccn2)n1,,7.69 µM (active)
O=c1c([N+](=O)[O-])cccn1Cc1ccc(F)cc1Cl,,4.73 µM (active)
Cc1ccc(N=Nc2ccc(O)c3ncccc23)cc1,62.4%,
Cc1cc(-c2ccc(S(=O)(=O)Nc3cc(Cl)ccc3C)s2)on1,7.99%,
CCOc1cc(C(=O)N2CCc3c([nH]c4ccccc34)C2c2ccccc2)cc(OCC)c1OCC (centres undefined),,7.5 µM (active)
Cc1cccc(C(=O)NC2CCN(c3cc(-c4ccc(Cl)cc4)[nH]n3)C2)c1 (centres undefined),-19.2%,
CCOCCCNc1nc2cc(OC)c(OC)cc2c2nc(-c3ccccc3)nn12,,0.211 µM (active)
COc1ccc(-c2cnc([C@@H]3COCCN3Cc3ccccc3O)[nH]2)cc1,,17.2 µM (active)
Cc1cc(Br)ccc1NC(=O)c1ccc(NS(=O)(=O)c2c(C)noc2C)cc1,25%,
CCOc1ccc(C2Cn3nnc(-c4nc(-c5ccsc5)no4)c3CO2)cc1 (centres undefined),12.1%,
CCOC(=O)C1CCCN(C(=O)c2ccc3c(c2)N(Cc2ccccc2)C(=O)c2ccccc2S3(=O)=O)C1 (centres undefined),,6.68 µM (active)
COc1ccc(/C=N/Nc2cc(C)nc3ccccc23)cc1,,2.11 µM (active)
Cc1csc(Nc2ccc3c(n2)CN(Cc2ccccc2C)C(=O)CO3)n1,,19.3 µM (active)

Structure (SMILES),"activity change, negative = inhibition",Potency
Cc1nnc2n1CCC(N(C)S(=O)(=O)c1cn(C)cn1)CC2 (centres undefined),10.2%,
COc1cc(NC(=O)CSc2nc(-c3ccccc3)no2)cc(OC)c1,,2.37 µM (active)
CN(C)C(=O)c1ccc(N2CCC(NCCC3=CC[C@H]4C[C@@H]3C4(C)C)CC2)cc1,0%,
Cc1ccc(NC(=O)CSc2n[nH]c(-c3ccccn3)n2)cc1,-0.44%,
O=C(c1ccc2nc[nH]c2c1)N1CCCC2(C1)Nc1cccnc1NC2=NC1CCCC1 (centres undefined),0%,
O=C(N/N=C/c1ccc(OCc2ccccc2)cc1)c1ccco1,,13.3 µM (active)
Cc1ccc(CN2CCc3nc(C(=O)Nc4cccnc4)oc3CC2)o1,-11.7% [at 43.1 µM],
Cc1nc2c(c(N3CCCC(COc4cccc(F)c4)C3)n1)CCNCC2 (centres undefined),,8.41 µM (active)
Cc1ccc(Cl)cc1NC(=O)CCn1cnc2ccccc2c1=O,35.2%,
Cc1ccc(Nc2cc(C)nn2-c2nc(C)cc(C)n2)cc1,,6.68 µM (active)
O=C(CCC[C@H]1NC[C@@H]2C[C@H]1CN(Cc1ccccc1)C2)NCCCN1CCCc2ccccc21,,10.6 µM (active)
CCOc1ccc(CNC(=O)CN2N=C(c3ccccc3)CCC2=O)cc1OC,-2.34%,
O=C(CCc1nc2ccccc2[nH]1)N1C[C@@H](CO)[C@H](c2ccccn2)C1,41.4%,
O=C(/C=C/c1ccccc1)Nc1cccc(C(=O)O)c1,36.5%,
COc1ccc(-n2c(/C=C(\C)O)nc(=O)c3c(C)cc(C)nc32)cc1,,3.35 µM (active)
CCN(C(=O)CSc1nc(-c2ccc(C(C)C)cc2)no1)c1ccccc1,,0.944 µM (active)
CCC(C)NC(=O)N1CC(c2nc(CCOCC3CCOCC3)no2)C1 (centres undefined),22.5%,
O=C(NCCN1CCCCC1)c1ccc(-c2nnc3ccc(NC(=O)C4CCC4)cn23)cc1,,13.3 µM (active)
COc1ccc(C2=C(Nc3ccc(C)cc3)c3ccccc3C2=O)cc1,,4.73 µM (active)
O=C(CCc1cc2ccccc2[nH]c1=O)N1CCCCC1,-6.44%,
COCCNC(=O)C1COC2(CCN(C(=O)c3ccc(Cl)cc3)CC2)N1C(=O)c1ccccc1C (centres undefined),-12.4%,
CCOC(=O)C1=C(c2ccccc2)N=c2s/c(=C\c3cc(OC)c(OC)c(OC)c3)c(=O)n2C1c1cccs1 (centres undefined),,5.96 µM (active)
COc1ccc2c(c1)CCN=C2C[C@H]1CN(C(=O)NC(C)C)CC[C@H]1CC(=O)O,40.3% [at 43.1 µM],
Cc1cccc(NC(=O)CCN2CCN(c3ccccc3F)CC2)c1,18.2%,
